In ChEMBL document CHEMBL1961873, “Compounds: GSK PKIS; Assays: Nanosyn kinase panel” (2012):

Key:
[1] = target: Protein kinase C gamma type (Homo sapiens) (UniProt P05129); conditions: at 1 µM;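 further: each value is an averaged percent inhibition of the enzyme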
[2] = target: T1, Protein kinase C iota type (Homo sapiens) (UniProt P41743); conditions: at 0.1 µM
T1 sequence (whole entry): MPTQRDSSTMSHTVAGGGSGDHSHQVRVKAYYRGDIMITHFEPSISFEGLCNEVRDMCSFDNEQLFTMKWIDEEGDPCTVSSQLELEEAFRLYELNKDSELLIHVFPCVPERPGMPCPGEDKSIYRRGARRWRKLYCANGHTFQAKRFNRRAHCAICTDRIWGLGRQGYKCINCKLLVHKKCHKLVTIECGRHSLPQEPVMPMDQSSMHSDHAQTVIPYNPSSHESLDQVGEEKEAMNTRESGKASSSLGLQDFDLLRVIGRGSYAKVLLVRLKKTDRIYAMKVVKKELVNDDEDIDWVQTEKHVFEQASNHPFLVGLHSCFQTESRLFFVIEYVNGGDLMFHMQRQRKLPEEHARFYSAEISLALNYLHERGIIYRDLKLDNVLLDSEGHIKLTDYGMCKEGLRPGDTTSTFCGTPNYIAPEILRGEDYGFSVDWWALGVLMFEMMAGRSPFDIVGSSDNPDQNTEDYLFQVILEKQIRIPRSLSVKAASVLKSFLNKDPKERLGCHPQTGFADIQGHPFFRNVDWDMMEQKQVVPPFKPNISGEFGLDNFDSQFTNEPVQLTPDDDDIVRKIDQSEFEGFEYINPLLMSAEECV

[3] = target: T1, Protein kinase C iota type (Homo sapiens); conditions: at 1 µM
[4] = target: Protein kinase C theta type (Homo sapiens) (UniProt Q04759); conditions: at 0.1 µM
Protein kinase C theta type (Homo sapiens), sequence (Q04759 whole entry, looked up): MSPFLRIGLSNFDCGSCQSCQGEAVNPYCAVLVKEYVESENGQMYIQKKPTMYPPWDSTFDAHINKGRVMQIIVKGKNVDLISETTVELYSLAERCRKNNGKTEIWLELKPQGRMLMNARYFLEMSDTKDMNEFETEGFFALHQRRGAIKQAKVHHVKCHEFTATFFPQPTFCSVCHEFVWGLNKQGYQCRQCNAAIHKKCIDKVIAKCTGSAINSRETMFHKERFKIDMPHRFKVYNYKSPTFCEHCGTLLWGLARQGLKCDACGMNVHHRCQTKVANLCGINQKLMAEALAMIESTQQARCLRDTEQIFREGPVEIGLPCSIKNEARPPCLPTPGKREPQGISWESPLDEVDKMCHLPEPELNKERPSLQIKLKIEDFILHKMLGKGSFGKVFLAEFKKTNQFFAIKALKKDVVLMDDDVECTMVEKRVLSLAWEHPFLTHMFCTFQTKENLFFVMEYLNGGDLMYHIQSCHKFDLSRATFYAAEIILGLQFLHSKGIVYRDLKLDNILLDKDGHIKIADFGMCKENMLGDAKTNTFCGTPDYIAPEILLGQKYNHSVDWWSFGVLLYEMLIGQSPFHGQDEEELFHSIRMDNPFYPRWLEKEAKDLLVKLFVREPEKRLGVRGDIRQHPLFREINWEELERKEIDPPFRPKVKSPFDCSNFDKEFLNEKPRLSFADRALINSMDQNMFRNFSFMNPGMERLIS

[5] = target: Protein kinase C theta type (Homo sapiens) (UniProt Q04759); conditions: at 1 µM
[6] = target: Protein kinase C beta type (Homo sapiens) (UniProt P05771); conditions: at 0.1 µM
Protein kinase C beta type (Homo sapiens), sequence (P05771 2-671 limits assumed): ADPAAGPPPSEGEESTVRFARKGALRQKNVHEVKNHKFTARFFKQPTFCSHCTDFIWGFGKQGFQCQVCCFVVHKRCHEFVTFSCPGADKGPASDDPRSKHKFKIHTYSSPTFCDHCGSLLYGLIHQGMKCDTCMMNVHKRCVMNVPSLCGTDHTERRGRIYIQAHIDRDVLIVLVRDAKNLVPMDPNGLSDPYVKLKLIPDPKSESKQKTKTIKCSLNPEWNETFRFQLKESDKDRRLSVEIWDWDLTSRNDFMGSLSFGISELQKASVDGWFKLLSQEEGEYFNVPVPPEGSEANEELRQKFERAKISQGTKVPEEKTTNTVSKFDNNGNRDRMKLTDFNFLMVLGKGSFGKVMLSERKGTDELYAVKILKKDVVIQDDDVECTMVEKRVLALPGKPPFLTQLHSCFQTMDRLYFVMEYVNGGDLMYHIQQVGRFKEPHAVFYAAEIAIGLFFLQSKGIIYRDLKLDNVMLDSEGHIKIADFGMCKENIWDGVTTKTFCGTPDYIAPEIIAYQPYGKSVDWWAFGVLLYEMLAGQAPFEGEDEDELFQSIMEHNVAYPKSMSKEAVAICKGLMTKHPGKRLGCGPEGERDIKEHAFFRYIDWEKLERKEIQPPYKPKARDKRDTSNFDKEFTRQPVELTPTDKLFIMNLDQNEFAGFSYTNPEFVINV

[7] = target: Protein kinase C beta type (Homo sapiens) (UniProt P05771); conditions: at 1 µM
[8] = target: T2, Serine/threonine-protein kinase D1 (Homo sapiens) (UniProt Q15139); conditions: at 0.1 µM
T2 sequence (whole entry): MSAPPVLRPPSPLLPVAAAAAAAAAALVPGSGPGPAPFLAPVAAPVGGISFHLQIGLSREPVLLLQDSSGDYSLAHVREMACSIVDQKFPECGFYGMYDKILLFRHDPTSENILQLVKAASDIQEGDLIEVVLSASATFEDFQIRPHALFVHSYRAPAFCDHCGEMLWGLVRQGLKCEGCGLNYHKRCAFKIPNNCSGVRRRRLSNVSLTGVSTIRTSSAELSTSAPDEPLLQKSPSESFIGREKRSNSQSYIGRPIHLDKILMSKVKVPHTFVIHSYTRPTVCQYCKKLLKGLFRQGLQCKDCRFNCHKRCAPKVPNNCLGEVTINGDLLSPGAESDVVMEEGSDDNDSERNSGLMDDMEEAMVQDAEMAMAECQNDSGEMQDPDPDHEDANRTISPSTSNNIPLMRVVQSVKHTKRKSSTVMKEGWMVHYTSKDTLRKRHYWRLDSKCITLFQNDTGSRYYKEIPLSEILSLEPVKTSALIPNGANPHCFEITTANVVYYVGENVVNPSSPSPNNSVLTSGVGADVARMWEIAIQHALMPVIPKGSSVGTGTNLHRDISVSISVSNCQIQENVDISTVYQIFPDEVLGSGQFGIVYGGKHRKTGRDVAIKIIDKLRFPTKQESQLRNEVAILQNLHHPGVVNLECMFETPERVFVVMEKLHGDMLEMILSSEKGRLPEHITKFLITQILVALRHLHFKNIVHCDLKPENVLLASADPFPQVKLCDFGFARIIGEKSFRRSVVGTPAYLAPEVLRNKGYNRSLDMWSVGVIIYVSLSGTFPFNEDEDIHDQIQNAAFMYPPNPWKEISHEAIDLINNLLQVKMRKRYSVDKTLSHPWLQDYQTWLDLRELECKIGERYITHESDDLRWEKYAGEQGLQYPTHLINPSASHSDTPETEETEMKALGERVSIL

[9] = target: T2, Serine/threonine-protein kinase D1 (Homo sapiens); conditions: at 1 µM
[10] = target: T3, Serine/threonine-protein kinase D2 (Homo sapiens) (UniProt Q9BZL6); conditions: at 0.1 µM
T3 sequence (whole entry): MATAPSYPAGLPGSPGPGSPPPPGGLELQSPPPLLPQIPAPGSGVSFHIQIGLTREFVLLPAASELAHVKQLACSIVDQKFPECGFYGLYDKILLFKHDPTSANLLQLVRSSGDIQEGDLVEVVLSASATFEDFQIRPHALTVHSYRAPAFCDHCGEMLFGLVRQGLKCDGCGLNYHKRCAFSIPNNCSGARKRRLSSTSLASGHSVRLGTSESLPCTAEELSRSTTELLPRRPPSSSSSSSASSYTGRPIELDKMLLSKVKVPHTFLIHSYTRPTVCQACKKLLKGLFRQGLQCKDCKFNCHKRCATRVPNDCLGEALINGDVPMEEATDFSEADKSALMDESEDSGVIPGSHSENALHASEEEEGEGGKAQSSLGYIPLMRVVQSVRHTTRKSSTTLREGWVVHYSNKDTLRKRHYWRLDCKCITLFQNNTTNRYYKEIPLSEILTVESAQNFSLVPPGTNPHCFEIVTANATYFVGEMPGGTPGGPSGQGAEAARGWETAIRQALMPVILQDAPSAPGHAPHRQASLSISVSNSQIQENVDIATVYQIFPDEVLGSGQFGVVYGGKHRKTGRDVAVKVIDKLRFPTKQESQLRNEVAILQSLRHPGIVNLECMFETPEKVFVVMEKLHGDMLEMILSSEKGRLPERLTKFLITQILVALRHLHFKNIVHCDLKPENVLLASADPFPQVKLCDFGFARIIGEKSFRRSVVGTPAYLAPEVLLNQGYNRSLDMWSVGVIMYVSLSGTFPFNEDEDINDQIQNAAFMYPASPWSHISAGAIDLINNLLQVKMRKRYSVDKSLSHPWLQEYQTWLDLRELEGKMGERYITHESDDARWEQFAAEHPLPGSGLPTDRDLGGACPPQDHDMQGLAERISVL

[11] = target: T3, Serine/threonine-protein kinase D2 (Homo sapiens); conditions: at 1 µM
[12] = target: T4, Serine/threonine-protein kinase D3 (Homo sapiens) (UniProt O94806); conditions: at 0.1 µM
T4 sequence (whole entry): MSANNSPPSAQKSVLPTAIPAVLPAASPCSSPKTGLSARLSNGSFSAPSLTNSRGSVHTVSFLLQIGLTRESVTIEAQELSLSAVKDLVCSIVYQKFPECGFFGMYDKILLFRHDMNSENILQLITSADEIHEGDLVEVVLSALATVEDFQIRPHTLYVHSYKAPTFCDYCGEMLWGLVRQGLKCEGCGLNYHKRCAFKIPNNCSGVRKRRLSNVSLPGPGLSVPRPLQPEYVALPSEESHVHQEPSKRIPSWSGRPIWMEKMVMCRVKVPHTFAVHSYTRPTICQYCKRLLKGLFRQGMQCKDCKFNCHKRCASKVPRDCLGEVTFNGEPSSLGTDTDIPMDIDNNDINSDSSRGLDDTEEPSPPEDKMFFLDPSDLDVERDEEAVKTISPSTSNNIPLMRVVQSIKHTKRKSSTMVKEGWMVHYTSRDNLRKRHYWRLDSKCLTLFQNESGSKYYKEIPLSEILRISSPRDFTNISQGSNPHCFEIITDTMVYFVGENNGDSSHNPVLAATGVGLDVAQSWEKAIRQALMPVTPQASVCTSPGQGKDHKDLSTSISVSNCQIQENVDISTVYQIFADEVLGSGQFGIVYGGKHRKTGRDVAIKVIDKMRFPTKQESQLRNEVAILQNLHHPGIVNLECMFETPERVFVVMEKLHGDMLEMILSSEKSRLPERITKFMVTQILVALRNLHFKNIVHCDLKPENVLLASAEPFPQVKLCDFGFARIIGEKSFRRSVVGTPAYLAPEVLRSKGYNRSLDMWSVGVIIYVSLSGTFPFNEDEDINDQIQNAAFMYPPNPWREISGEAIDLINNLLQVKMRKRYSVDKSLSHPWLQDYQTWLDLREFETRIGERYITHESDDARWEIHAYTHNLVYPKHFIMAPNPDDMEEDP

[13] = target: T4, Serine/threonine-protein kinase D3 (Homo sapiens); conditions: at 1 µM
[14] = target: T5, cGMP-dependent protein kinase 1 (Homo sapiens) (UniProt Q13976); conditions: at 0.1 µM
T5 sequence (whole entry): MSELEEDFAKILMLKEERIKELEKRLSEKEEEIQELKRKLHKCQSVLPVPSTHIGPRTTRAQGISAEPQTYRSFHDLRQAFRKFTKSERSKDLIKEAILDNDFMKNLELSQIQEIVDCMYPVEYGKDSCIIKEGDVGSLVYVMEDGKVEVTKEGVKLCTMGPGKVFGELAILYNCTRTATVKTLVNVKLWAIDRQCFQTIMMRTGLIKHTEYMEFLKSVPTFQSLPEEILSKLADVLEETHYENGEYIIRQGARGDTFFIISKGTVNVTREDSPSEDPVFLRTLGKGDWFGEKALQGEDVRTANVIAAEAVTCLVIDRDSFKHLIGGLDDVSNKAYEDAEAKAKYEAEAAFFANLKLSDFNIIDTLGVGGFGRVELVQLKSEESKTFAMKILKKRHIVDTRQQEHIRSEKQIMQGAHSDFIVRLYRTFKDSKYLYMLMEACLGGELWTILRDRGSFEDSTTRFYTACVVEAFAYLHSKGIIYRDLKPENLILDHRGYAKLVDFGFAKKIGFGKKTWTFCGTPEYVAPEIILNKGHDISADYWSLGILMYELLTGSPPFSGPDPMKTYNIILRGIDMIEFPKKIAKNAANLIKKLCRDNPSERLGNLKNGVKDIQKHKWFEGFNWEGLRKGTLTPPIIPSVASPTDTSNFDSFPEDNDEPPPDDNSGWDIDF

[15] = target: T5, cGMP-dependent protein kinase 1 (Homo sapiens); conditions: at 1 µM
[16] = target: T6, cGMP-dependent protein kinase 2 (Homo sapiens) (UniProt Q13237); conditions: at 0.1 µM
T6 sequence (whole entry): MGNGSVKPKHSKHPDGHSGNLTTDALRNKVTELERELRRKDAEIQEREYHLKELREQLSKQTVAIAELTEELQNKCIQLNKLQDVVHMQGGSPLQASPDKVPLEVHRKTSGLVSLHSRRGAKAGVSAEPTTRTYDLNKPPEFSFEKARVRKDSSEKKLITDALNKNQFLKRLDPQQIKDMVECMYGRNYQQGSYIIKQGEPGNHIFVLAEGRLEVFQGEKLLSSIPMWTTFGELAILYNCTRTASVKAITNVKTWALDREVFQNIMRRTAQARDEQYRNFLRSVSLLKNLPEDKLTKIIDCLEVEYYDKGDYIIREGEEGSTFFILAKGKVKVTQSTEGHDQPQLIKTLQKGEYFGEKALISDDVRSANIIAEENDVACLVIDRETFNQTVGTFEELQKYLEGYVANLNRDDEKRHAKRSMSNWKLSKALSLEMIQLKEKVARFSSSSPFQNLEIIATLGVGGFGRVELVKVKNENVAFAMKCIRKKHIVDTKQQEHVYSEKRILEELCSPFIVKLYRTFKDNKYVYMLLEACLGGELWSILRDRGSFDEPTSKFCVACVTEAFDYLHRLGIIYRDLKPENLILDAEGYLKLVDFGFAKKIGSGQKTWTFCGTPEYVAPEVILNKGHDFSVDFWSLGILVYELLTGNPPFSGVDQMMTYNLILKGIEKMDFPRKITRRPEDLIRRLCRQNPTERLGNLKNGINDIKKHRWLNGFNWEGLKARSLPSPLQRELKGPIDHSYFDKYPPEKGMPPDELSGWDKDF

[17] = target: T6, cGMP-dependent protein kinase 2 (Homo sapiens); conditions: at 1 µM
[18] = target: T7, cAMP-dependent protein kinase catalytic subunit PRKX (Homo sapiens) (UniProt P51817); conditions: at 0.1 µM
T7 sequence (whole entry): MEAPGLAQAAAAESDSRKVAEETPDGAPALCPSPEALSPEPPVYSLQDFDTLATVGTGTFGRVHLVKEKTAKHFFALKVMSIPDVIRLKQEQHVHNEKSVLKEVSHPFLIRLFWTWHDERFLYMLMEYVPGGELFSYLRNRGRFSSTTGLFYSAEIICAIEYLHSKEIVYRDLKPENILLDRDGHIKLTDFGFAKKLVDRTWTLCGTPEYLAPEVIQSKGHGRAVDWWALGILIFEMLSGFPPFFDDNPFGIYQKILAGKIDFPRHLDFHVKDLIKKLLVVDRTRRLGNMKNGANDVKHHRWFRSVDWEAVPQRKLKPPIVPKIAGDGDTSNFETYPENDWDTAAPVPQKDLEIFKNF

[19] = target: T7, cAMP-dependent protein kinase catalytic subunit PRKX (Homo sapiens); conditions: at 1 µM
[20] = target: Rho-associated protein kinase 1 (Homo sapiens) (UniProt Q13464); conditions: at 0.1 µM;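 further: values are mean percent inhibition of ROCK1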
Rho-associated protein kinase 1 (Homo sapiens), sequence (Q13464 2-1354 limits assumed): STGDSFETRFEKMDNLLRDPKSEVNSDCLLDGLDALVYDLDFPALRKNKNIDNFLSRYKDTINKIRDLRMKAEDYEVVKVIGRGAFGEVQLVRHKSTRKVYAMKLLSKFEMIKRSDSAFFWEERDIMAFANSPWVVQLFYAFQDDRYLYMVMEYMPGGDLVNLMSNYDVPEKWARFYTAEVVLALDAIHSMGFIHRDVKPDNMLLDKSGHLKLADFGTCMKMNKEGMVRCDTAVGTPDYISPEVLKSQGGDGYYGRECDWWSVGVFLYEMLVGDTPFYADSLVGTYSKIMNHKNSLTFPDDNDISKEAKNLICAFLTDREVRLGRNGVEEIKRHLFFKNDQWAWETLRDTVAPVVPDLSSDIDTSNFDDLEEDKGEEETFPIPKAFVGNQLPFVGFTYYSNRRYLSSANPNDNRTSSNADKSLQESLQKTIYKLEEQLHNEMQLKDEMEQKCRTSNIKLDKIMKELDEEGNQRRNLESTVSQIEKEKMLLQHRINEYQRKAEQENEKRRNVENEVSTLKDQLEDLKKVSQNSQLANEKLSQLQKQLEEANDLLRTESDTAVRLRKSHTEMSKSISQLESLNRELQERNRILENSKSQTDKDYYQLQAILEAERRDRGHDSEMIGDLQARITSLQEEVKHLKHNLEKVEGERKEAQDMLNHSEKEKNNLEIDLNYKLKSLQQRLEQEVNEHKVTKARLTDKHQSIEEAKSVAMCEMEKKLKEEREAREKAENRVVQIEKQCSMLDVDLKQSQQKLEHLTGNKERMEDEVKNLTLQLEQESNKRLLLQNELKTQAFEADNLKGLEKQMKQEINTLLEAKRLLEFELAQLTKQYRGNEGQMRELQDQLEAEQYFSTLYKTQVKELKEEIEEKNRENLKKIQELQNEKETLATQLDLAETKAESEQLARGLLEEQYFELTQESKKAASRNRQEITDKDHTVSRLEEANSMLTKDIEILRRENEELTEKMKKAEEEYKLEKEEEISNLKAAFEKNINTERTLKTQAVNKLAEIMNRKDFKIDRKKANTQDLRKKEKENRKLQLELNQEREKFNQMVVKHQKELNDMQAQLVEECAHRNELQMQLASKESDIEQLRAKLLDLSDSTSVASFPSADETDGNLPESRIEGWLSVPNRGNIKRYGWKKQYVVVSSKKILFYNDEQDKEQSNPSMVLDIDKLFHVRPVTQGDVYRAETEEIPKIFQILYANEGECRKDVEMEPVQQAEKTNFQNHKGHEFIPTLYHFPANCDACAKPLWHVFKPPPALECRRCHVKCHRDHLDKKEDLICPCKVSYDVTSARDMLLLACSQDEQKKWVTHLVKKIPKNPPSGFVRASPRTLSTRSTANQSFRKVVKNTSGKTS

SMILES: COC(=O)Nc1nc2ccc(Sc3ccc(NC(=O)Nc4cc(C(F)(F)F)ccc4F)cc3)cc2[nH]1
- inhibition [1]: 4.57%
- inhibition [2]: -0.54%
- inhibition [3]: 0.22%
- inhibition [4]: 0.15%
- inhibition [5]: 0.22%
- inhibition [6]: 0.31%
- inhibition [7]: 0.4%
- inhibition [8]: 0.94%
- inhibition [9]: 0.37%
- inhibition [10]: -0.22%
- inhibition [11]: 0.52%
- inhibition [12]: 1.06%
- inhibition [13]: 0.51%
- inhibition [14]: 0.91%
- inhibition [15]: 1.52%
- inhibition [16]: -0.08%
- inhibition [17]: 0.57%
- inhibition [18]: 0.23%
- inhibition [19]: -1.11%
- inhibition [20]: -0.63%

SMILES: NS(=O)(=O)c1ccc(N/N=C2\C(=O)Nc3ccc(C(=O)NCCCn4ccnc4)cc32)cc1
- inhibition [1]: 7.85%
- inhibition [2]: 2%
- inhibition [3]: 1.81%
- inhibition [4]: 2.3%
- inhibition [5]: 6.44%
- inhibition [6]: 2.11%
- inhibition [7]: 4.2%
- inhibition [8]: 5.9%
- inhibition [9]: 22.9%
- inhibition [10]: 7.13%
- inhibition [11]: 22.3%
- inhibition [12]: 5.36%
- inhibition [13]: 17.6%
- inhibition [14]: 4.15%
- inhibition [15]: 18.9%
- inhibition [16]: 4.37%
- inhibition [17]: 28.2%
- inhibition [18]: 3.32%
- inhibition [19]: 7.39%
- inhibition [20]: 2.63%

SMILES: CCN(CC)Cc1ccc(Nc2nccc(-c3cnn4ncccc34)n2)cc1
- inhibition [1]: 7.9%
- inhibition [2]: 1.27%
- inhibition [3]: 2.03%
- inhibition [4]: 2.37%
- inhibition [5]: 4.84%
- inhibition [6]: 1%
- inhibition [7]: 6.38%
- inhibition [8]: 36.3%
- inhibition [9]: 65.6%
- inhibition [10]: 28.1%
- inhibition [11]: 64.4%
- inhibition [12]: 30.2%
- inhibition [13]: 62.6%
- inhibition [14]: 3.48%
- inhibition [15]: 14.9%
- inhibition [16]: 3.29%
- inhibition [17]: 13.7%
- inhibition [18]: 2.55%
- inhibition [19]: 4.27%
- inhibition [20]: 2.36%
